Data taken from the supplement of paper PMC9135407.
Values joined by “and” are separate entries in the source; they are usually repeats but may differ in a detail not shown here. Identical values can stand only once. Counter-ions that a name gives are not always drawn. Hit rate of the full screen: of about 5,800 compounds, about 620 (11%) showed activity. Many of the other results were omitted from the sample, so actives are more common in it than they were. Unmarked numbers belong to inactive results.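 How the source made its calls: active = score above a cut-off or among the top three wells of a plate; in these data no inactive exceeds 0.85.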

System: primary human hepatic stellate cells (donor 1)
Test: scaled lipid accumulation score (0 = DMSO-like, 1 = nortriptyline-like); higher = stronger HSC inactivation (lipid re-accumulation), active = hit call of the paper
Settings: 48 h
[1] = library stock concentration: 3.33 mM
[2] = library stock concentration: 10 mM
[3] = library stock concentration: 1 mM
[4] = library stock concentration: 400 uM
[5] = library stock concentration: 2 mM

With CC(NC(=O)C(O)c1cc(F)cc(F)c1)C(=O)NC1C(=O)N(C)c2ccccc2-c2ccccc21 (configuration not stated) the “scaled lipid accumulation score” value [1] was 0.011 and the “scaled lipid accumulation score” value [2] was 0.133.
O=C(Nc1cccc2cccnc12)c1ccc(N2C(=O)C3C4C=CC(C4)C3C2=O)cc1 (stereo not drawn) [IWR-1-endo] was tested, and the “scaled lipid accumulation score” value [1] was no more than 0 and the “scaled lipid accumulation score” value [2] was no more than -0.001.
For CCCCC/C=C\C/C=C\C/C=C\C/C=C\CCCC(=O)OCc1ccsc1, the “scaled lipid accumulation score” value [3] was no more than 0.
For C[C@]12CC[C@@H]3c4cc(O)c(O)cc4CC[C@H]3[C@@H]1CC[C@@H]2O [2-Hydroxyestradiol], the “scaled lipid accumulation score” value [3] was no more than 0.
In the case of Nc1nccc(-c2ccc3noc(-c4ccc(Cl)cc4)c3c2)n1 [PIM 1 Inhibitor 2], the “scaled lipid accumulation score” value [2] is reported as no more than 0.
With CCNc1nc2c(ncn2[C@H]2C[C@H](O)[C@@H](CO)O2)c(=O)[nH]1 [N2-Ethyl-2'-deoxyguanosine] the “scaled lipid accumulation score” value [2] was no more than 0.
In the case of N.N.N.N.N.N.N.N.N.N.N.N.N.N.O.O.[Cl-].[Cl-].[Cl-].[Cl-].[Cl-].[Cl-].[Ru+4].[Ru+5].[Ru+5] [Ruthenium red], the “scaled lipid accumulation score” value [2] is reported as no more than 0.
For CC(C)=CCC/C(C)=C/CC/C(C)=C/CC/C(C)=C/CC/C(C)=C/CC/C(C)=C/CC1=C(C)C(=O)c2ccccc2C1=O [Vitamin K2], the “scaled lipid accumulation score” value was 0.008.
For CN1CCN(C2=Nc3cc(Cl)ccc3Nc3ccccc32)CC1 [Clozapine] [listing 1 of 2 here], the “scaled lipid accumulation score” value [1] was 0.105, the “scaled lipid accumulation score” value (library stock concentration: 6.1 mM) was 0.429 and 0.648 and the “scaled lipid accumulation score” value [2] was 0.755 and 0.578. The “scaled lipid accumulation score” value (library stock concentration: 15.3 mM) was 0.769.
For CN1CCN(C2=Nc3cc(Cl)ccc3Nc3ccccc32)CC1 [Clozapine] [listing 2 of 2 here], the “scaled lipid accumulation score” value [2] was 0.967 (active).
In the case of Cc1cc2c(s1)Nc1ccccc1N=C2N1CCN(C)CC1, the “scaled lipid accumulation score” value (library stock concentration: 9.9 mM) is reported as 0.228.
For Cc1cc2c(s1)Nc1ccccc1N=C2N1CCN(C)CC1 [Olanzapine], the “scaled lipid accumulation score” value [1] was 0.171, the “scaled lipid accumulation score” value (library stock concentration: 6.4 mM) was 0.341 and ≤ 0 and the “scaled lipid accumulation score” value [2] was 0.232.
In the case of O=C(O)CCC/C=C\C[C@@H]1[C@@H](CC[C@@H](O)CCc2cccc(C(F)(F)F)c2)[C@H](O)C[C@@H]1O, the “scaled lipid accumulation score” value [3] is reported as no more than 0.
CCN(CC)CCNC(=O)c1cc(S(C)(=O)=O)ccc1OC [Tiapride hydrochloride] was tested, and the “scaled lipid accumulation score” value was 0.066 and the “scaled lipid accumulation score” value [2] was ≤ 0 and ≤ -0.027.
In the case of CCCCOc1cc(C(=O)NCCN(CC)CC)c2ccccc2n1 [Dibucaine HCl], the “scaled lipid accumulation score” value [1] is reported as 0.253.
In the case of CCCCOc1cc(C(=O)NCCN(CC)CC)c2ccccc2n1 [Dibucaine], the “scaled lipid accumulation score” value is reported as 0.284.
For CCCCOc1cc(C(=O)NCCN(CC)CC)c2ccccc2n1.Cl [Dibucaine HCl], the “scaled lipid accumulation score” value [2] was 0.977 (active).
CCCCOc1cc(C(=O)NCCN(CC)CC)c2ccccc2n1 [Dibucaine hydrochloride] was tested, and the “scaled lipid accumulation score” value (library stock concentration: 5.3 mM) was 0.662 and the “scaled lipid accumulation score” value [2] was no more than 0.
For CS(=O)(=O)NC(=O)CCC/C=C\C[C@H]1C(=O)C[C@@H](O)[C@@H]1/C=C/[C@@H](O)COc1ccccc1 [Sulprostone], the “scaled lipid accumulation score” value [3] was no more than 0.
For O=C1NC(=O)C(c2cnc3ccccn23)=C1c1cn2c3c(cc(F)cc13)CN(C(=O)N1CCCCC1)CC2 [listing 1 of 2 here], the “scaled lipid accumulation score” value [4] was 0.836 and the “scaled lipid accumulation score” value [5] was 0.699.
O=C1NC(=O)C(c2cnc3ccccn23)=C1c1cn2c3c(cc(F)cc13)CN(C(=O)N1CCCCC1)CC2 [listing 2 of 2 here] was tested, and the “scaled lipid accumulation score” value (library stock concentration: 80 uM) was 0.956 (active) and the “scaled lipid accumulation score” value [2] was 0.857 (active).
CC(=O)N[C@H]1[C@H]([C@H](O)[C@H](O)CO)OC(C(=O)O)=C[C@@H]1NC(=N)N [Zanamivir] was tested, and the “scaled lipid accumulation score” value [1] was no more than 0 and the “scaled lipid accumulation score” value [2] was no more than 0.
COc1ccc(C(=O)/C(Br)=C\C(=O)O)cc1 [Bromebric acid] was tested, and the “scaled lipid accumulation score” value (library stock concentration: 7 mM) was no more than -0.006.
In the case of CN(C)c1nc(N)c(C(=O)NC(=N)N)nc1Cl [5-(N,N-Dimethyl)amiloride hydrochloride], the “scaled lipid accumulation score” value [2] is reported as no more than 0.
In the case of n(c1N)c(N(CC)C(C)C)c(nc1C(=O)\N=C(\N)/N)Cl [5-(N-Ethyl-N-isopropyl)amiloride], the “scaled lipid accumulation score” value [2] is reported as 1.07 (active).
In the case of NC(N)=NC(=O)c1nc(Cl)c(N)nc1N, the “scaled lipid accumulation score” value [2] is reported as no more than 0.
In the case of c(c1N)(C(=O)\N=C(\N)/N)nc(c(N2CCCCCC2)n1)Cl [5-(N,N-hexamethylene)amiloride], the “scaled lipid accumulation score” value [2] is reported as 1.13 (active).
For O=C(O)CCCC=CCC1C(=O)CC(O)C1C=CC(O)CCc1ccccc1 (configuration not stated) [17-Phenyl-trinor-prostaglandin E2], the “scaled lipid accumulation score” value [3] was no more than -0.021.
In the case of O=C(O)CCCC=CCC1C(=O)CC(O)C1C=CC(O)CCc1ccccc1 (configuration not stated) [17-phenyl trinor Prostaglandin E2], the “scaled lipid accumulation score” value [3] is reported as no more than 0.
For O=C(O)c1cc(N(Cc2ccccc2O)Cc2cc(O)ccc2O)ccc1O [Lavendustin A], the “scaled lipid accumulation score” value (library stock concentration: 13.1 mM) was no more than -0.007.
For O=C(O)C(Cc1ccccc1[N+](=O)[O-])=NNc1nc(-c2ccc(Cl)c(Cl)c2)cs1, the “scaled lipid accumulation score” value [1] was 0.038 and the “scaled lipid accumulation score” value [2] was no more than 0.
With Nc1ccc(S(=O)(=O)O)cc1.Nc1ccc(S(=O)(=O)O)cc1.[Zn] [Sulfanilate zinc] the “scaled lipid accumulation score” value (library stock concentration: 4.9 mM) was no more than 0.
With O=C1NC(=O)C(=Cc2ccc(-c3ccc(F)cc3)o2)S1 (stereo in doubt) the “scaled lipid accumulation score” value [1] was 0.028 and the “scaled lipid accumulation score” value [2] was no more than 0.
In the case of O=C1NC(=O)/C(=C/c2ccc(-c3ccc(F)cc3O)o2)S1 [listing 1 of 2 here], the “scaled lipid accumulation score” value [4] is reported as 0.064, the “scaled lipid accumulation score” value [3] is reported as 0.034 and the “scaled lipid accumulation score” value [5] is reported as 0.304. The “scaled lipid accumulation score” value [1] was 0.132 and the “scaled lipid accumulation score” value [2] was 0.526 and 0.759.
For O=C1NC(=O)/C(=C/c2ccc(-c3ccc(F)cc3O)o2)S1 [listing 2 of 2 here], the “scaled lipid accumulation score” value [2] was 1.66 (active).
In the case of CCCCCCCCC=CCC=CCC=CCCCC(=O)O [5(Z),8(Z),11(Z)-Eicosatrienoic Acid], the “scaled lipid accumulation score” value [3] is reported as 0.072.
OC[C@H]1NC[C@H](O)[C@@H](O)[C@@H]1O [1-Deoxynojirimycin hydrochloride] was tested, and the “scaled lipid accumulation score” value [2] was no more than -0.07.
With CNC(=O)[C@H]1O[C@@H](n2cnc3c(NCc4cccc(I)c4)nc(Cl)nc32)[C@H](O)[C@@H]1O [Chloro-IB-MECA] the “scaled lipid accumulation score” value [2] was no more than -0.07.
With CNC(=O)[C@H]1O[C@@H](n2cnc3c(NCc4cccc(I)c4)nc(Cl)nc32)[C@H](O)[C@@H]1O the “scaled lipid accumulation score” value [2] was 0.019.
